# Assay results taken from PubChem BioAssay.
# Where “and” joins values, the source holds several entries; their conditions need not be identical. Equal entries are not always repeated. Results filed as inconclusive are left out. Calls of active or inactive are those of the source.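 The calls were made as follows, unless noted: active = compounds killing one labelled cell type while sparing the other, by normalised counts and ratio limits, not self-fluorescent; inactive = the rest.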
# Key:
# [1] = test system: Neuropilin-2 / VEGF-C interaction (human); test: small molecules blocking Neuropilin-2/VEGF-C interaction – biochemical, microplate binding format, z-score (AID 743281; call rule not given here); conditions: microplate NRP2/VEGF-C binding assay; stronger effect = lower value
# [2] = modulation of C. elegans fzo-1 (AID 1259413; call rule not given here;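 also: fzo-1 mutant C. elegans worms in liquid wells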); conditions: C. elegans fzo-1 modulator screen, mean read-out; stronger effect = higher value
# [3] = EMT-state selective cytotoxicity in co-culture – imaging, PC-3E GFP, TEM4-18 mCherry, primary screen (AID 1345086); conditions: PC-3E GFP / TEM4-18 mCherry co-culture, imaging cell counts, at 1 µM; for red/green cell ratio (normalised): actives lie on both sides;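 as to all read-outs here: cells exposed to compound for 72 h before imaging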;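 as to red/green cell ratio (normalised): normalised mesenchymal count divided by normalised epithelial count so high means epithelial killing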
# [4] = test system: Aerobactin synthetase IucA (Klebsiella pneumoniae hvKP1); test: IucA enzyme inhibition, primary screen, biochemical, Spectrum library (AID 1346200; call rule not given here;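 also: 100% = wells without compound and 0% = wells lacking enzyme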); conditions: malachite green pyrophosphate, A620, at 8 µM, stronger effect = lower value
# [5] = molecular target: ATP-dependent translocase ABCB1 (Homo sapiens) (UniProt P08183); test: P-glycoprotein substrate transport blockade – cell-based (AID 377; in the data active = fluorescence slope change above about 50%); conditions: MDR1-expressing cells, fluorescent substrate accumulation slope; stronger effect = higher value; concentration not given here
# Chain of ATP-dependent translocase ABCB1 (Homo sapiens) (P08183 whole entry, looked up): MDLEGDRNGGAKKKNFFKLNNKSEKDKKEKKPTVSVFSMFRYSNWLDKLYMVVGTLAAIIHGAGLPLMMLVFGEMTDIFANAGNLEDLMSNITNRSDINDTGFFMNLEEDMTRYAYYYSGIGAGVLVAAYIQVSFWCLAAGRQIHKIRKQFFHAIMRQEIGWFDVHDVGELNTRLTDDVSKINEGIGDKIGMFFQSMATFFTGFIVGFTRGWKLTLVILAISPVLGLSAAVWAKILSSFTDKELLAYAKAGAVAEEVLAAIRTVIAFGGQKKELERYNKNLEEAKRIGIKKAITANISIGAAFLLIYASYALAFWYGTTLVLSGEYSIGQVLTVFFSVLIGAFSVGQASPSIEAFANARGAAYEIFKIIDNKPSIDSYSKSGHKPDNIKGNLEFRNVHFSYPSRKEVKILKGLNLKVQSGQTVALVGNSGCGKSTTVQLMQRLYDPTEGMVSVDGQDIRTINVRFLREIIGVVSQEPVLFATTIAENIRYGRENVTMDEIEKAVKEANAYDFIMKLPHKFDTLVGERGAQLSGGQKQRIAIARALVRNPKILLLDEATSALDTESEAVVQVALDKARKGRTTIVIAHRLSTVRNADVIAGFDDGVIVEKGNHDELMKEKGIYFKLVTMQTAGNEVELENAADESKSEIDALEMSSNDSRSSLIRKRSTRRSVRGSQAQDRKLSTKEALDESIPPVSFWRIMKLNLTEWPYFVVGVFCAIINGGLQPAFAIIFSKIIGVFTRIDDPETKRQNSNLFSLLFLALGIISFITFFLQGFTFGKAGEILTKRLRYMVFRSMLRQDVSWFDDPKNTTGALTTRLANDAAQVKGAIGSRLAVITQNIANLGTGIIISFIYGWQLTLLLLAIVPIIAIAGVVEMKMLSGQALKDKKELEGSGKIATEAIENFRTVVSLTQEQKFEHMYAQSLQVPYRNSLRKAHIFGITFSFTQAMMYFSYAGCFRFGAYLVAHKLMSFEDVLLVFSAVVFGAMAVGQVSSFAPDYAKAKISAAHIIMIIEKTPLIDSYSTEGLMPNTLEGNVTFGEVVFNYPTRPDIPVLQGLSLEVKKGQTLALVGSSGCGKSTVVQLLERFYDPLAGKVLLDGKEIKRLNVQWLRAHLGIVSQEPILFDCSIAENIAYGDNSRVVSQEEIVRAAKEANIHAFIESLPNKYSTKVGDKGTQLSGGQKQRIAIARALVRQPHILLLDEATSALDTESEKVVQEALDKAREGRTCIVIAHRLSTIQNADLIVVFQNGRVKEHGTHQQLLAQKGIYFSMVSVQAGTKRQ
# [6] = compounds altering circadian rhythm period length – cell-based, LOPAC library, luminescence reporter (AID 2774; call rule not given here;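 also: values are relative to mean of DMSO wells on each plate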); conditions: circadian reporter cells, at 7 µM, actives lie on both sides
# [7] = compounds altering viability of human ES cells (AID 493140; call rule not given here;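 also: cells exposed to compounds for four days before counting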); conditions: human embryonic stem cell survival screen; stronger effect = higher value
# [8] = P. berghei load reduction in hepatocytes – cell-based, HepG2, luciferase luminescence, HepG2 viability, primary screen (AID 624349; in the data active = parasite load remaining mostly below about 12%, no sharp cut-off; inactive = mostly above about 10%;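 also: 100% = mean of DMSO negative control wells on the same plate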); conditions: P. berghei liver stage in HepG2, luciferase luminescence, concentration not given here; parasite load remaining: stronger effect = lower value; viability: measured here: HepG2 viability without parasites
# [9] = test system: Hepatitis C virus NS3 helicase; test: blockers of NS3h binding to ssDNA – biochemical, fluorescence polarization, LOPAC1280 library, primary screen (AID 687035; in the data active = inhibition above about 37%); conditions: Purified HCV NS3 helicase, Cy5-dT15 ssDNA binding fluorescence polarization; stronger effect = higher value; concentration not given here
# [10] = compounds altering Cy5-DNA-NS3h complex signal – biochemical, LOPAC1280, artefact control for HCV NS3 helicase inhibitor project (AID 687037; call rule not given here); conditions: Cy5-DNA-NS3h complex fluorescence interference counterscreen
# [11] = test system: Aerobactin synthetase IucA (Klebsiella pneumoniae); test: inhibition of K. pneumoniae IucA enzyme – biochemical, Tocris library, absorbance (AID 1345561; call rule not given here;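 also: 100% = enzyme without compound and 0% = no enzyme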); conditions: purified IucA enzyme assay, absorbance (OD) read-out; stronger effect = lower value;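 tested at 8 µM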
# [12] = test system: Aerobactin synthetase IucA (Klebsiella pneumoniae, hypervirulent); test: biochemical IucA inhibition screen of LOPAC library by absorbance (AID 1346212; call rule not given here;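 also: 100% = no compound wells and 0% = no enzyme wells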); conditions: IucA enzyme assay, absorbance (OD) readout; stronger effect = lower value;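 tested at 8 µM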
# [13] = chitosan synthesis blockers in C. neoformans – flow cytometry, Cibacron Brilliant Red staining (AID 1347148; call rule not given here;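 also: compound exposure lasted three days at 37 degrees C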); conditions: Cryptococcus neoformans chitosan, stronger effect = lower value; at 10 µM unless noted
# [14] = blockers of cellular phospholipid synthesis – cell-based, LOPAC library, screen 4, primary screen (AID 1347384; call rule not given here); conditions: animal cells, phospholipid biosynthesis inhibition screen; at 10 µM
# [15] = MELAS cybrid and Rieske KO viability enhancers – cell-based, MELAS cybrids, Rieske KO mouse fibroblasts, CellTiter-Glo, primary screen (AID 1508586;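 active = mean z-score across replicates of 1.96 or higher in either the MELAS or the Rieske mutant cell line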;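 also: z relative to plate mean and SD of compound and empty wells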); conditions: low glucose
# [16] = galactose survival enhancers in mitochondrial complex I cybrids – cell-based, galactose medium, ATP luminescence, primary screen (AID 1645843;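 active = z-score of at least 1.8 in each of two replicates, scored against plate mean and spread of sample wells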;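 also: positive z means more ATP and so rescue of galactose-driven cybrid death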); conditions: complex I mutant cybrid cells, 72 h, stronger effect = higher value
# [17] = measured here: epithelial PC-3E GFP cell survival
# [18] = measured here: mesenchymal TEM4-18 mCherry cell survival
# [19] = counts scaled to control wells, 1 = unselective
compound,measurement,setting,value
CC12CCC(=O)C=C1CC[C@@H]1[C@@H]2CCC2(C)[C@H]1CC[C@]2(C)O (stereo partly drawn),outcome,[1],inactive
same,mean signal,[2],283 (inactive)
CN1C[C@H](C(=O)N[C@]2(C)O[C@@]3(O)C4CCCN4C(=O)[C@H](Cc4ccccc4)N3C2=O)C=C2c3cccc4[nH]cc(c34)C[C@H]21 (stereo partly drawn),red/green cell ratio (normalised),[3],0.93 (inactive)
same,normalised cell number,[3]; [17],1.08
same,normalised cell number,[3]; [18],1
CCC(C)C(=O)O[C@@H]1C[C@@]2(C)[C@H](c3ccoc3)OC(=O)CC23OC2(C)OC34[C@H](OC(=O)C(C)C)C3(O)[C@@H](OC(=O)C5(C)OC5C)[C@@]5(C)C[C@]3(O)[C@@](C)([C@H]5CC(=O)OC)C14O2 (stereo partly drawn),red/green cell ratio (normalised),[3]; [19],1.06 (inactive)
same,normalised cell number,[3]; [17],0.98
same,normalised cell number,[3]; [18],1.04
C/C1=C\[C@@H](C)C/C=C/[C@H]2[C@@H]3O[C@]3(C)[C@@H](C)[C@H]3[C@H](Cc4c[nH]c5ccccc45)NC(=O)[C@]32C(=O)/C=C/C(=O)[C@@H]1O,red/green cell ratio (normalised),[3]; [19],0.89 (inactive)
same,normalised cell number,[3]; [17],1.11
same,normalised cell number,[3]; [18],1
Oc1ccc2c3c1O[C@H]1c4[nH]c5ccccc5c4CC4(O)C(C2)N(CC2CC2)CC[C@]314 (stereo partly drawn),outcome,[1],inactive
same,mean signal,[2],234 (inactive)
C[C@@H]1C(=O)OC2[C@H](O)C34[C@@H]5OC(=O)[C@@]3(OC3OC(=O)[C@H](O)[C@@]34[C@H](C(C)(C)C)[C@H]5O)[C@]21O (stereo partly drawn),red/green cell ratio (normalised),[3]; [19],1.08 (inactive)
same,normalised cell number,[3]; [17],0.86
same,normalised cell number,[3]; [18],0.93
CC12CC[C@H]3[C@@H](CC=C4C[C@@H](O)CCC43C)[C@@H]1CCC2=O (stereo partly drawn),outcome,[1],inactive
same,mean signal,[2],245 (inactive)
C[CH2][Hg+].O=C([O-])c1ccccc1[S-].[Na+],red/green cell ratio (normalised),[3]; [19],0.36 (inactive)
same,normalised cell number,[3]; [17],0.18
same,normalised cell number,[3]; [18],0.06
C[C@]12CCC3C(CC[C@H]4C[C@H](O)CC[C@]34C)C1CCC2=O (stereo partly drawn),red/green cell ratio (normalised),[3],1.16 (inactive)
same,normalised cell number,[3]; [17],0.84
same,normalised cell number,[3]; [18],0.97
CN1C2CC(=O)CC1[C@H](O)C2 (stereo partly drawn),red/green cell ratio (normalised),[3]; [19],0.81 (inactive)
same,normalised cell number,[3]; [17],1.25
same,normalised cell number,[3]; [18],1.01
CC12CC[C@H]3[C@@H](CCC4=CC(=O)CC[C@@H]43)[C@@H]1CC[C@@H]2O (stereo partly drawn),outcome,[1],inactive
same,mean signal,[2],225 (inactive)
O=C1CC2OCC=C3CN4CC[C@]56c7ccccc7N1C5[C@H]2[C@@H]3CC46 (stereo partly drawn),red/green cell ratio (normalised),[3]; [19],1.12 (inactive)
same,normalised cell number,[3]; [17],1.02
same,normalised cell number,[3]; [18],1.14
Fc1ccc(C2CCNCC2COc2ccccc2)cc1 (stereo not drawn),red/green cell ratio (normalised),[3]; [19],0.82 (inactive)
same,normalised cell number,[3]; [17],1.28
same,normalised cell number,[3]; [18],1.05
CC(=O)OCC1=C(C(=O)O)N2C(=O)[C@@H](N)C2SC1 (stereo partly drawn),red/green cell ratio (normalised),[3],1.18 (inactive)
same,normalised cell number,[3]; [17],0.96
same,normalised cell number,[3]; [18],1.14
CC[C@H]1CN2CCC1C[C@@H]2[C@H](O)c1ccnc2ccc(OC)cc12 (stereo partly drawn),red/green cell ratio (normalised),[3]; [19],0.88 (inactive)
same,normalised cell number,[3]; [17],1.22
same,normalised cell number,[3]; [18],1.07
N#Cc1c(Cl)nc(NC2CC2)c2ccccc12,red/green cell ratio (normalised),[3]; [19],0.69 (inactive)
same,normalised cell number,[3]; [17],1.32
same,normalised cell number,[3]; [18],0.91
C[C@]12CC[C@H](O)C[C@H]1CCC1C2CC[C@]2(C)[C@@H](C3=CC(=O)OC3)[C@@H](O)C[C@]12O (stereo partly drawn),red/green cell ratio (normalised),[3],0.39 (active)
same,normalised cell number,[3]; [17],0.91
same,normalised cell number,[3]; [18],0.35
CC(C)=CCC[C@H](C)[C@H]1CC[C@]2(C)C[C@H]3[C@@H](C(=O)C[C@@]3(C)O)/C(C=O)=C\C[C@@H]12,red/green cell ratio (normalised),[3]; [19],0.95 (inactive)
same,normalised cell number,[3]; [17],0.85
same,normalised cell number,[3]; [18],0.8
CN1CC[C@@]2(C)c3cc(O)ccc3N(C)[C@@H]12,red/green cell ratio (normalised),[3]; [19],1.19 (inactive)
same,normalised cell number,[3]; [17],0.88
same,normalised cell number,[3]; [18],1.05
CC1(C)CC(=O)C(Cl)C(=O)C1,red/green cell ratio (normalised),[3]; [19],0.82 (inactive)
same,normalised cell number,[3]; [17],1.28
same,normalised cell number,[3]; [18],1.05
C[N+]12CC(C[C@H]1c1cccnc1)C2,red/green cell ratio (normalised),[3]; [19],1.02 (inactive)
same,normalised cell number,[3]; [17],1.14
same,normalised cell number,[3]; [18],1.16
O=C1CCCC2C3CC(CN12)[C@@H]1CCCCN1C3 (stereo partly drawn),red/green cell ratio (normalised),[3]; [19],1.13 (inactive)
same,normalised cell number,[3]; [17],0.86
same,normalised cell number,[3]; [18],0.98
same,activity remaining,[4],119% (inactive)
CC1NCCc2cc(O)c(O)cc21 (stereo not drawn),red/green cell ratio (normalised),[3]; [19],0.96 (inactive)
same,normalised cell number,[3]; [17],1.11
same,normalised cell number,[3]; [18],1.06
COc1cc(O)c2c(=O)oc3cc(O)cc(C)c3c2c1,red/green cell ratio (normalised),[3]; [19],0.9 (inactive)
same,normalised cell number,[3]; [17],1.19
same,normalised cell number,[3]; [18],1.07
Cc1c(O)c(O)cc2c1CC=C1[C@@]2(C)CC[C@@]2(C)C3C[C@](C)(C(=O)O)CC[C@]3(C)CC[C@]12C (stereo partly drawn),red/green cell ratio (normalised),[3],0.65 (inactive)
same,normalised cell number,[3]; [17],0.64
same,normalised cell number,[3]; [18],0.41
same,activity remaining,[4],103% (inactive)
C=CCSSCC=C,red/green cell ratio (normalised),[3],1.09 (inactive)
same,normalised cell number,[3]; [17],0.87
same,normalised cell number,[3]; [18],0.95
same,activity remaining,[4],94.6% (inactive)
CC(C)c1cc2c(c(O)c1O)[C@@]1(C(=O)O)CCCC(C)(C)C1CC2 (stereo partly drawn),red/green cell ratio (normalised),[3],1.17 (inactive)
same,normalised cell number,[3]; [17],0.87
same,normalised cell number,[3]; [18],1.02
same,activity remaining,[4],114% (inactive)
COc1cc(=O)oc(/C=C/C=C/C=C/C(C)=C/[C@@]2(C)O[C@@H](C)[C@@](C)(O)[C@@H]2O)c1C,red/green cell ratio (normalised),[3]; [19],0.98 (inactive)
same,normalised cell number,[3]; [17],0.87
same,normalised cell number,[3]; [18],0.85
O=C1NCC[C@@H]1O,red/green cell ratio (normalised),[3]; [19],0.9 (inactive)
same,normalised cell number,[3]; [17],1.14
same,normalised cell number,[3]; [18],1.03
C[C@]12CCC3C(CC[C@H]4C[C@@H](O)CC[C@]34C)C1CCC2=O (stereo partly drawn),red/green cell ratio (normalised),[3],0.99 (inactive)
same,normalised cell number,[3]; [17],1.2
same,normalised cell number,[3]; [18],1.19
same,activity remaining,[4],102% (inactive)
NCCc1c[nH]c2ccc(O)cc12,fluorescence slope change,[5],73.4% (active)
same,period change,[6],-0.28 h (inactive)
same,survival,[7],12.7 (inactive)
same,parasite load remaining,[8],63.9% (inactive) and 71.4% (inactive)
same,viability,[8],113% and 89.1%
same,inhibition,[9],-1% (inactive)
same,fluorescence ratio (interference),[10],1 (inactive)
same,red/green cell ratio (normalised),[3],1.02 (inactive)
same,normalised cell number,[3]; [17],0.95
same,normalised cell number,[3]; [18],0.96
same,remaining activity,[11],97.8% (inactive)
same,remaining activity,[12],107% (inactive)
same,fold fluorescence,[13],4 [at 283.7 µM] (inactive)
same,outcome,[14],inactive
same,z-score,"[15]; MELAS cybrid survival, CellTiter-Glo 48 h, stronger effect = higher value",-0.165 (inactive) and -0.0524 (inactive)
same,z-score,"[15]; Rieske KO mouse fibroblast survival, CellTiter-Glo 72 h",-0.179 and -0.331
same,z-score,[16],0.29 (inactive) and 0.4 (inactive)
